Experimental data from PubChem BioAssay (NCI).
This is part of a sample that, as a whole, favours compounds with a hit. Of some 79,000 tested, about 15% had one in any assay. Activity calls are given as the source filed them. No stated cut-off is given here; in the data, active means growth inhibition above about 70%; inactive means the rest.

Assays:
[1] = NCI Yeast Anticancer Drug Screen. Data for the rad52 strain (AID 147);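 further: 0% = growth of vehicle-treated control cultures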; settings: S. cerevisiae rad52 mutant growth inhibition, hits give high values
Procedure, shortened: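 Yeast strain carrying a DNA damage repair alteration was exposed to test compounds. Growth inhibition was measured relative to vehicle-treated controls.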

[2] = NCI Yeast Anticancer Drug Screen. Data for the wt1 strain (AID 149);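 further: 0% = growth of vehicle-treated wt1 cultures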; settings: S. cerevisiae wt1 strain (SPY 50644) growth inhibition, hits give high values
Procedure, shortened: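 Measured: growth of wt1 yeast under compound versus vehicle treatment, reported as inhibition.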

[3] = NCI Yeast Anticancer Drug Screen. Data for the rad50EPP+ strain (AID 151);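 further: 0% = growth of vehicle-treated control cultures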; settings: S. cerevisiae rad50 mutant strain, hits give high values
Procedure, shortened: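 Yeast strain carrying rad50 alteration (rad50EPP+) exposed to compounds; growth inhibition measured relative to vehicle-treated controls.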

[4] = NCI Yeast Anticancer Drug Screen. Data for the rad50 strain (AID 155);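 further: 0% = growth of vehicle-only cultures of the same strain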; settings: S. cerevisiae rad50 strain growth inhibition, hits give high values
Procedure, shortened: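 Growth of the mutant yeast was measured after compound exposure and referenced to vehicle-treated cultures.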

[5] = NCI Yeast Anticancer Drug Screen. Data for the mec2-1 strain (AID 157); settings: S. cerevisiae mec2-1 strain, hits give high values
Procedure, shortened: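 mec2-1 yeast strain, carrying an alteration in DNA damage repair or cell cycle control, was exposed to compounds; growth inhibition was measured relative to vehicle-treated controls.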

[6] = NCI Yeast Anticancer Drug Screen. Data for the rad14 strain (AID 159);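 further: 0% = growth of vehicle-treated control cultures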; settings: S. cerevisiae rad14 strain growth inhibition, hits give high values
Procedure, shortened: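 Here, inhibition of yeast growth was measured after compound exposure, using a strain with a genetic defect in DNA damage repair and vehicle-treated cultures as the reference.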

[7] = NCI Yeast Anticancer Drug Screen. Data for the sgs1 mgt1 strain (AID 161);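 further: 0% = growth of cultures given vehicle only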; settings: S. cerevisiae sgs1 mgt1 strain, hits give high values
Procedure, shortened: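 Growth of a repair-deficient yeast mutant was monitored after compound treatment and expressed as inhibition relative to vehicle-treated cultures.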

[8] = NCI Yeast Anticancer Drug Screen. Data for the CLN2oe strain (AID 163);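 further: 0% = growth of vehicle-only control cultures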; settings: S. cerevisiae CLN2oe strain, hits give high values
Procedure, shortened: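 Yeast cells carrying a defined cell-cycle control alteration were exposed to test compounds. Growth inhibition was scored against vehicle-treated control cultures.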

[9] = NCI Yeast Anticancer Drug Screen. Data for the cln2 rad14 strain (AID 165);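 further: 0% = growth equal to vehicle treated cultures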; settings: S. cerevisiae cln2 rad14 strain, hits give high values
Procedure, shortened: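 Yeast carrying cln2 and rad14 alterations (cell cycle control and DNA damage repair) were exposed to compounds. Growth inhibition was measured against vehicle-treated controls.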

[10] = NCI Yeast Anticancer Drug Screen. Data for the bub3 strain (AID 167); settings: S. cerevisiae bub3 mutant strain, hits give high values
Procedure, shortened: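 Whole-cell yeast assay. The mutant strain was incubated with compounds, and growth inhibition was determined by comparison with vehicle-treated cells.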

[11] = NCI Yeast Anticancer Drug Screen. Data for the wt2 strain (AID 169);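 further: 0% = growth of vehicle-treated yeast cultures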; settings: S. cerevisiae wt2 strain growth inhibition, hits give high values
Procedure, shortened: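 Yeast cells were exposed to test compounds, and growth inhibition was measured relative to vehicle-treated controls.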

[12] = NCI Yeast Anticancer Drug Screen. Data for the mlh1 strain (AID 171);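 further: 0% = growth of vehicle-treated control cultures of the same strain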; settings: S. cerevisiae mlh1 strain growth inhibition, hits give high values
Procedure, shortened: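 Yeast carrying a defined genetic alteration in DNA damage repair or cell cycle control were exposed to test compounds. Growth inhibition was measured relative to vehicle-treated controls.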

[13] = NCI Yeast Anticancer Drug Screen. Data for the sgs1 strain (AID 173);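 further: 0% = growth of vehicle-only control cultures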; settings: S. cerevisiae sgs1 mutant, hits give high values
Procedure, shortened: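 Yeast mutant strains carrying defined defects in DNA damage repair or cell cycle control were exposed to test compounds. Growth inhibition was scored against vehicle-treated controls.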

[14] = NCI Yeast Anticancer Drug Screen. Data for the rad18 strain (AID 177); settings: S. cerevisiae rad18 mutant growth inhibition, hits give high values
Procedure, shortened: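 Yeast carrying a defined DNA damage repair alteration were exposed to compounds. Growth inhibition was expressed relative to vehicle-treated controls.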

[15] = at 5.0 µM (retest, dose inferred, filed as 0.5)
[16] = at 50.0 µM (retest, dose inferred, filed as 5.0)

Measured: growth inhibition

COc1ccc(SCc2cc(OC)ccc2OC)cc1
inactive: [1]; at 1.2 µM 0% | [1]; at 3.7 µM 2% | [1]; at 11.0 µM 4% | [1]; at 33.0 µM 3% | [1]; at 100.0 µM 3% | [2]; at 1.2 µM -4% | [2]; at 3.7 µM -4% | [2]; at 11.0 µM -5% | [2]; at 33.0 µM -6% | [2]; at 100.0 µM -1% | [3]; at 1.2 µM 15% | [3]; at 3.7 µM 18% | [3]; at 11.0 µM 27% | [3]; at 33.0 µM 30% | [3]; at 100.0 µM 18% | [4]; at 1.2 µM 0% | [4]; at 3.7 µM 1% | [4]; [15] -8% | [4]; at 11.0 µM 2% | [4]; at 33.0 µM 2% | [4]; [16] 66% | [4]; at 50.0 µM 60.5% | [4]; at 100.0 µM 3% | [5]; at 1.2 µM -1% | [5]; at 3.7 µM -7% | [5]; [15] -26% | [5]; at 11.0 µM -6% | [5]; at 33.0 µM -9% | [5]; [16] 14% | [5]; at 50.0 µM 13.9% | [5]; at 100.0 µM -3% | [6]; at 1.2 µM 0% | [6]; at 3.7 µM -2% | [6]; at 11.0 µM -3% | [6]; at 33.0 µM 0% | [6]; at 100.0 µM 2% | [7]; [15] -27% | [7]; [16] 37% | [7]; at 50.0 µM 67% | [8]; at 1.2 µM -4% | [8]; at 3.7 µM -9% | [8]; at 11.0 µM -6% | [8]; at 33.0 µM -8% | [8]; at 100.0 µM -2% | [9]; [15] -25% | [9]; [16] 58% | [9]; at 50.0 µM 20.1% | [10]; at 1.2 µM 3% | [10]; at 3.7 µM 13% | [10]; [15] -17% | [10]; at 11.0 µM 24% | [10]; at 33.0 µM 21% | [10]; at 50.0 µM 61.3% | [10]; at 100.0 µM 14% | [11]; at 1.2 µM -2% | [11]; at 3.7 µM 0% | [11]; at 11.0 µM -2% | [11]; at 33.0 µM 0% | [11]; at 100.0 µM 1% | [12]; at 1.2 µM -2% | [12]; at 3.7 µM -4% | [12]; at 11.0 µM 0% | [12]; at 33.0 µM -4% | [12]; at 100.0 µM 0% | [13]; at 1.2 µM -2% | [13]; at 3.7 µM -4% | [13]; at 11.0 µM -2% | [13]; at 33.0 µM -2% | [13]; at 100.0 µM 0% | [14]; at 1.2 µM -5% | [14]; at 3.7 µM -5% | [14]; at 11.0 µM -3% | [14]; at 33.0 µM -16% | [14]; at 100.0 µM -1%
active: [10]; [16] 73%
